Some compounds were tested as several samples or in several runs, with calls that do not always agree. The source made the active and inactive calls. How the source made its calls: active means hit-call score of the fitted dose curve at least 0.9, where 1 is the maximum; inactive means score below 0.9.

Read-out in the first assay: not listed separately
Briefly: BSK_hDFCGF_SRB: Viability Assessment in the BioMAP Diversity Plus: hDFCGF Assay (AID 2283061).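 Further: cells exposed to compound for 24 h before the read.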 The note with it: primary human foreskin fibroblasts. The essentials: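 Viability was read as total protein: after 10% TCA fixation, wells were stained with 0.1% sulforhodamine B and read at 560 nm. Primary human foreskin fibroblasts were dosed for 24 h, with bidirectional fitting versus DMSO.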
Consider `OCc1c[nH]c2ccccc12`, for which the outcome was inactive.

Regarding `c1ccc2cc3ccccc3cc2c1`, the result was inactive.

Usually AC50 stands for the midpoint of the concentration-response curve, whichever way the signal moves. For `COc1cc(C(C)C)c2c(c1)S(=O)(=O)N(COc1cc(=O)n3cccc(OCCN4CCCCC4)c3n1)C2=O`, the AC50 was 8.05 µM (active).

Turning to `O=S(=O)(O)CCC(F)(F)C(F)(F)C(F)(F)C(F)(F)C(F)(F)C(F)(F)F`, the AC50 was 8.85 µM (active) and the outcome was inactive.

In the case of `Cc1nccn1-c1ccc(Sc2cccc(C3(C(N)=O)CCOCC3)c2)cc1`, the outcome was inactive.

Consider `CC(C)CC(C)O` (stereo not drawn), for which the outcome was inactive.

As for `NC(=O)NN=Cc1ccc([N+](=O)[O-])o1`, the result was inactive.

`c1ccc(C(O[C@@H]2CCCN(CCc3ccc4c(c3)OCO4)C2)c2ccccc2)cc1`: the AC50 is 29 µM (active).

Consider `CCCCOC(=O)c1ccccc1`, for which the result was inactive.

`FC(F)(F)C(F)(F)C(F)(F)C(F)(F)C(F)(F)C(F)(F)I`: the outcome was inactive.

Consider `NC(=O)N1c2ccccc2C=Cc2ccccc21`, for which the outcome was inactive.

In the case of `Cc1nc(-c2ccccn2)ncc1C(=O)Nn1cc(C)c2cc(F)ccc21`, the result was inactive.

Consider `O=C(O)[C@H](O)[C@@H](O)C(=O)O`, for which the result was inactive.

Consider `Cc1cccc(O)c1C`, for which the outcome was inactive.

`C[Si](C)(C)C(F)(F)C(F)(F)C(F)(F)F`: the AC50 was 30 µM (active) and the result was inactive.

For the compound `CCOC(N)=O`, the outcome was inactive.

On to `OC[C@H]1O[C@@H]2O[C@H]3[C@H](O)[C@@H](O)[C@@H](O[C@H]4[C@H](O)[C@@H](O)[C@@H](O[C@H]5[C@H](O)[C@@H](O)[C@@H](O[C@H]6[C@H](O)[C@@H](O)[C@@H](O[C@H]7[C@H](O)[C@@H](O)[C@@H](O[C@H]1[C@H](O)[C@H]2O)O[C@@H]7CO)O[C@@H]6CO)O[C@@H]5CO)O[C@@H]4CO)O[C@@H]3CO`, for which the outcome was inactive.

On to `COc1cc2c(c(OC)c1OC)-c1ccc(OC)c(=O)cc1[C@@H](NC(C)=O)CC2`, for which the result was inactive.

`OCCC(F)(F)C(F)(F)C(F)(F)C(F)(F)F`: the outcome was inactive.

As to `O=C(O)c1cccc(C(=O)O)c1`, the result was inactive.

On to `CNC(C)=O`, for which the result was inactive.

As to `CCCCCCCC1CCC(=O)O1` (stereo not drawn), the result was inactive.

With `O=C1CN(N=Cc2ccc([N+](=O)[O-])o2)C(=O)N1`, the result was inactive.

In the case of `COS(C)(=O)=O`, the outcome was inactive.

For `S=P(N1CC1)(N1CC1)N1CC1`, the result was inactive.

As for `C[C@@H](Oc1ccc(CNC(=O)c2cccnc2Oc2ccc3c(c2)OCO3)c(F)c1)C(=O)O`, the result was inactive.

On to `O=c1[nH]cnc2c1ncn2[C@H]1CC[C@@H](CO)O1`, for which the outcome was inactive.

Read-out in a further assay: TIMP metallopeptidase inhibitor 1 (TIMP1), TIMP1 (gene 7076)
Nature of the assay: BSK_hDFCGF_TIMP1: BioMAP Diversity Plus: hDFCGF Assay for TIMP metallopeptidase inhibitor 1 (TIMP1) Biomarker Activity (AID 2283062). As to conditions: primary human foreskin fibroblasts; actives raise or lower the signal. The essentials:
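TIMP-1 measured by ELISA 24 h after chemical dosing of primary human skin fibroblasts, with gain or loss fitted relative to DMSO. Parallel SRB staining (560 nm) monitored overt cytotoxicity.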
In the case of `OCc1c[nH]c2ccccc12`, the outcome was inactive.

On to `c1ccc2cc3ccccc3cc2c1`, for which the result was inactive.

For the compound `COc1cc(C(C)C)c2c(c1)S(=O)(=O)N(COc1cc(=O)n3cccc(OCCN4CCCCC4)c3n1)C2=O`, the result was inactive.

With `O=S(=O)(O)CCC(F)(F)C(F)(F)C(F)(F)C(F)(F)C(F)(F)C(F)(F)F`, the result was inactive.

As for `Cc1nccn1-c1ccc(Sc2cccc(C3(C(N)=O)CCOCC3)c2)cc1`, the AC50 was 2.1 µM (active).

Consider `CC(C)CC(C)O` (stereo not drawn), for which the outcome was inactive.

On to `NC(=O)NN=Cc1ccc([N+](=O)[O-])o1`, for which the result was inactive.

Turning to `c1ccc(C(O[C@@H]2CCCN(CCc3ccc4c(c3)OCO4)C2)c2ccccc2)cc1`, the result was inactive.

Take `CCCCOC(=O)c1ccccc1`: the result was inactive.

Take `FC(F)(F)C(F)(F)C(F)(F)C(F)(F)C(F)(F)C(F)(F)I`: the outcome was inactive.

Regarding `NC(=O)N1c2ccccc2C=Cc2ccccc21`, the result was inactive.

For `Cc1nc(-c2ccccn2)ncc1C(=O)Nn1cc(C)c2cc(F)ccc21`, the result was inactive.

For the compound `O=C(O)[C@H](O)[C@@H](O)C(=O)O`, the outcome was inactive.

As to `Cc1cccc(O)c1C`, the result was inactive.

With `C[Si](C)(C)C(F)(F)C(F)(F)C(F)(F)F`, the result was inactive.

For the compound `CCOC(N)=O`, the outcome was inactive.

For `OC[C@H]1O[C@@H]2O[C@H]3[C@H](O)[C@@H](O)[C@@H](O[C@H]4[C@H](O)[C@@H](O)[C@@H](O[C@H]5[C@H](O)[C@@H](O)[C@@H](O[C@H]6[C@H](O)[C@@H](O)[C@@H](O[C@H]7[C@H](O)[C@@H](O)[C@@H](O[C@H]1[C@H](O)[C@H]2O)O[C@@H]7CO)O[C@@H]6CO)O[C@@H]5CO)O[C@@H]4CO)O[C@@H]3CO`, the result was inactive.

`COc1cc2c(c(OC)c1OC)-c1ccc(OC)c(=O)cc1[C@@H](NC(C)=O)CC2`: the outcome was inactive.

Turning to `OCCC(F)(F)C(F)(F)C(F)(F)C(F)(F)F`, the result was inactive.

Turning to `O=C(O)c1cccc(C(=O)O)c1`, the outcome was inactive.

As to `CNC(C)=O`, the result was inactive.

For the compound `CCCCCCCC1CCC(=O)O1` (stereo not drawn), the result was inactive.

Regarding `O=C1CN(N=Cc2ccc([N+](=O)[O-])o2)C(=O)N1`, the outcome was inactive.

On to `COS(C)(=O)=O`, for which the outcome was inactive.

On to `S=P(N1CC1)(N1CC1)N1CC1`, for which the outcome was inactive.

`C[C@@H](Oc1ccc(CNC(=O)c2cccnc2Oc2ccc3c(c2)OCO3)c(F)c1)C(=O)O`: the result was inactive.

In the case of `O=c1[nH]cnc2c1ncn2[C@H]1CC[C@@H](CO)O1`, the result was inactive.

Read-out in another assay: Monokine induced gamma interferon (MIG), CXCL9 (gene 4283)
Nature of the assay: BSK_hDFCGF_MIG: BioMAP Diversity Plus: hDFCGF Assay for Monokine induced gamma interferon (MIG) Biomarker Activity (AID 2283063). The note with it: primary human foreskin fibroblasts; actives raise or lower the signal. The essentials:
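Human primary foreskin fibroblasts in the hDFCGF system, exposed to test chemical for 24 h; MIG measured by ELISA. Bidirectional curve fitting against DMSO negative control as activity baseline.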
In the case of `OCc1c[nH]c2ccccc12`, the result was inactive.

Regarding `c1ccc2cc3ccccc3cc2c1`, the result was inactive.

Turning to `COc1cc(C(C)C)c2c(c1)S(=O)(=O)N(COc1cc(=O)n3cccc(OCCN4CCCCC4)c3n1)C2=O`, the AC50 was 5.41 µM (active).

`O=S(=O)(O)CCC(F)(F)C(F)(F)C(F)(F)C(F)(F)C(F)(F)C(F)(F)F`: the result was inactive.

In the case of `Cc1nccn1-c1ccc(Sc2cccc(C3(C(N)=O)CCOCC3)c2)cc1`, the AC50 was 6.44 µM (active).

`CC(C)CC(C)O` (stereo not drawn): the result was inactive.

As to `NC(=O)NN=Cc1ccc([N+](=O)[O-])o1`, the result was inactive.

With `c1ccc(C(O[C@@H]2CCCN(CCc3ccc4c(c3)OCO4)C2)c2ccccc2)cc1`, the result was inactive.

`CCCCOC(=O)c1ccccc1`: the result was inactive.

Consider `FC(F)(F)C(F)(F)C(F)(F)C(F)(F)C(F)(F)C(F)(F)I`, for which the outcome was inactive.

In the case of `NC(=O)N1c2ccccc2C=Cc2ccccc21`, the result was inactive.

Turning to `Cc1nc(-c2ccccn2)ncc1C(=O)Nn1cc(C)c2cc(F)ccc21`, the outcome was inactive.

Regarding `O=C(O)[C@H](O)[C@@H](O)C(=O)O`, the result was inactive.

As for `Cc1cccc(O)c1C`, the result was inactive.

Take `C[Si](C)(C)C(F)(F)C(F)(F)C(F)(F)F`: the result was inactive.

With `CCOC(N)=O`, the result was inactive.

For the compound `OC[C@H]1O[C@@H]2O[C@H]3[C@H](O)[C@@H](O)[C@@H](O[C@H]4[C@H](O)[C@@H](O)[C@@H](O[C@H]5[C@H](O)[C@@H](O)[C@@H](O[C@H]6[C@H](O)[C@@H](O)[C@@H](O[C@H]7[C@H](O)[C@@H](O)[C@@H](O[C@H]1[C@H](O)[C@H]2O)O[C@@H]7CO)O[C@@H]6CO)O[C@@H]5CO)O[C@@H]4CO)O[C@@H]3CO`, the outcome was inactive.

As for `COc1cc2c(c(OC)c1OC)-c1ccc(OC)c(=O)cc1[C@@H](NC(C)=O)CC2`, the outcome was inactive.

With `OCCC(F)(F)C(F)(F)C(F)(F)C(F)(F)F`, the result was inactive.

As to `O=C(O)c1cccc(C(=O)O)c1`, the outcome was inactive.

As for `CNC(C)=O`, the result was inactive.

`CCCCCCCC1CCC(=O)O1` (stereo not drawn): the outcome was inactive.

Take `O=C1CN(N=Cc2ccc([N+](=O)[O-])o2)C(=O)N1`: the outcome was inactive.

In the case of `COS(C)(=O)=O`, the result was inactive.

Take `S=P(N1CC1)(N1CC1)N1CC1`: the outcome was inactive.

For `C[C@@H](Oc1ccc(CNC(=O)c2cccnc2Oc2ccc3c(c2)OCO3)c(F)c1)C(=O)O`, the result was inactive.

`O=c1[nH]cnc2c1ncn2[C@H]1CC[C@@H](CO)O1`: the result was inactive.

These data come from PubChem BioAssay (EPA / NIEHS).
